# Measurements published in paper PMC4336329 (PLoS ONE, 2015).
# In all, about 310,000 compounds went through this assay and about 14,000 (4.5%) showed an effect of 50% or more. Effects have a minus sign here. The sample holds strong results, similar compounds and a random draw of the others, so the mix is not that of the screen.
# Biological target: human ether-à-go-go-related gene (hERG) potassium channel (human, UniProt Q12809)
# Assay: primary screen, population patch clamp on CHO cells stably expressing hERG; higher = less effect of the substance
# 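Also: peak tail current of the secondary pulse compared with the same well before compound.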
# Chain of human ether-à-go-go-related gene (hERG) potassium channel (Q12809 whole entry, looked up): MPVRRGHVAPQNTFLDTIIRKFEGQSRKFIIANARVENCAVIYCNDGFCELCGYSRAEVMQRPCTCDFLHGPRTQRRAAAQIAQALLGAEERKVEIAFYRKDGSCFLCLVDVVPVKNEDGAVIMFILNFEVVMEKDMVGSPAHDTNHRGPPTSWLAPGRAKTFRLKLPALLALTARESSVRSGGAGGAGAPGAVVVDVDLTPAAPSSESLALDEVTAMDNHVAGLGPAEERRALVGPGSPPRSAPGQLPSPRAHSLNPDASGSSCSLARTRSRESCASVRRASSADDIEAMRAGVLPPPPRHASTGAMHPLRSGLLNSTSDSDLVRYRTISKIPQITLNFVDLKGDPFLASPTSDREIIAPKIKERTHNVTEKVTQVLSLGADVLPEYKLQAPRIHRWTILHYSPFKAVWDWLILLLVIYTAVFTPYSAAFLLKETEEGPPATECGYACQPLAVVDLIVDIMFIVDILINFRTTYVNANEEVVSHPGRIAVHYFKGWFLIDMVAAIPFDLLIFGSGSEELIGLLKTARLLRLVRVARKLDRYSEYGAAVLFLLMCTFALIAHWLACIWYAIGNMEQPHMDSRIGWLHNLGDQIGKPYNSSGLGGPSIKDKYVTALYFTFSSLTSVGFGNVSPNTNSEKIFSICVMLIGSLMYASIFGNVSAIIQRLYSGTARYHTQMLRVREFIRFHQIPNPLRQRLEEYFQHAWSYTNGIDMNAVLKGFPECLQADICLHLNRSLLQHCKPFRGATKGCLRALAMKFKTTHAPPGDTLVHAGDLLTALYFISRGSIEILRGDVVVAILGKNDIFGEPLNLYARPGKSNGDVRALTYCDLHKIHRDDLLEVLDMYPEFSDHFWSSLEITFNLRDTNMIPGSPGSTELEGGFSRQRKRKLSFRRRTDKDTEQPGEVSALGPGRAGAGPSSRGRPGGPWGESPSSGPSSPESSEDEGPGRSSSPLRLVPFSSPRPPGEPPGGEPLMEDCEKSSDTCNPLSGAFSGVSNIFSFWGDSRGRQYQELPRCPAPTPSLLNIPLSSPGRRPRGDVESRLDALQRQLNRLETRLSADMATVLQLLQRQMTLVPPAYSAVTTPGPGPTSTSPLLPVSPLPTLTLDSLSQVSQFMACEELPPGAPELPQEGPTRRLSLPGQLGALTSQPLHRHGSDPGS
row,SMILES,"hERG current change (%, negative = inhibition) at 10uM"
1,COc1ccc(C)cc1S(=O)(=O)Nc1ccc(F)cc1,-1.24%
2,CC(=O)Nc1ccc(Nc2c3ccccc3nc3ccccc23)cc1,-55.7%
3,COc1ccc(NC(=O)c2c3c(nc4ccccc24)CCC3)cc1,10.1%
4,O=S(=O)(c1ccc(Cl)cc1)N1CCN(C(=S)Nc2ccccc2F)CC1,2.92%
5,CCCCN(CC)C(=O)c1cc2cc3ccc(Cl)cc3nc2o1,-9.93%
6,COc1ccc(-c2noc(CCC(=O)NCCCN3CCC(Cc4ccccc4)CC3)n2)cc1,-80.7%
7,O=C(Nc1nnc(S(=O)(=O)N2CCOCC2)s1)c1ccccc1F,16.7%
8,S=C(N/N=C/c1ccc2ncccc2c1)Nc1ccccc1,63.6%
9,O=C(CSc1nc2ncccc2[nH]1)NC1CCCC1,7.42%
10,Cn1cc(CN2CCCC(CO)C2)c(-c2ccc(Oc3ccccc3)cc2)n1 (stereo not drawn),-26.2%
11,Cc1cc(N2CCOCC2)nc2ccc(Cl)cc12,9.25%
12,COc1ccc(C(=O)c2cnc[nH]2)cc1OC,10.9%
13,Cc1ccsc1C(=O)C1CCCN(Cc2cc3ccccc3o2)C1 (stereo not drawn),-23.7%
14,CC(C)(C)c1cc(C(=S)N2CCN(CCO)CC2)cc(C(C)(C)C)c1O,-26.6%
15,O=C(CCCN1C(=O)c2ccccc2C1=O)N1CCc2ccccc2C1,-27.2%
16,CCCN1CCCc2ccccc21.Cl,7.61%
17,CC(C)C(=O)Nc1ccc(NC(=O)c2ccc([N+](=O)[O-])cc2Cl)cc1,5.02%
18,N#Cc1nc(-c2ccco2)oc1NCCN1CCOCC1,7.46%
19,O=C(c1cccc(C(F)(F)F)c1)N1CCN(CCc2ccccc2)CC1,-47.8%
20,Cc1nc2nc(NC(=O)c3ccco3)nn2c(C)c1Cl,-1.18%
21,COc1ccc(N(CC(=O)NCCSCc2ccc(C)cc2)S(=O)(=O)c2ccccc2)cc1,3.04%
22,CCC(=NCCCN(CC)CC)c1c(O)n(C2CCCCC2)c(=O)[nH]c1=O,-52.9%
23,CN(CC(=O)Nc1ccccc1Cl)CC(=O)Nc1sc2c(c1C(N)=O)CCC2,-66.2%
24,CCc1ccc(NC(=O)CSc2nc(=O)n(CCN(C)C)c3c2CCCC3)cc1,-24.2%

row,SMILES,"hERG current change (%, negative = inhibition) at 10uM"
1,Cc1cc(C(=O)N/N=C/c2c[nH]c3ccccc23)cs1,-8.33%
2,c1ccc(N2CCN(CC3CCCCC3)CC2)cc1,9.61%
3,O=C(CCCNS(=O)(=O)c1cccc2nsnc12)N1CCCCC1,10.7%
4,Cc1cccc(OCC(=O)Nc2cccc(-c3nnc(-c4ccccc4)o3)c2)c1C,-4.37%
5,O=C(COc1ccc2ccccc2c1)Nc1ccc2c3c(cccc13)CC2,3.91%
6,COc1ccc(/C=C/C(=O)OCC(=O)Nc2cc(S(=O)(=O)N(C)C)ccc2Cl)cc1,28.4%
7,COC(=O)c1ccc(C(=O)OC)c(NC(=O)CN2CCN(c3ccc(OC)cc3)CC2)c1,11.5%
8,CCCCCCn1c(O)c(C=NCCN2CCOCC2)c(=O)[nH]c1=O,-7.56%
9,Cc1ccc(NC(=O)CCN2C(=O)C3CC=CCC3C2=O)cc1Cl (stereo not drawn),-10.9%
10,Cc1ccc(Cn2c(=O)n(-c3ccccc3)c(=O)c3ccc(C(=O)NCc4ccco4)cc32)cc1,-10.1%
11,O=C(NCCCN1CCN(CCCNC(=O)c2cccc(Cl)c2)CC1)c1cccc(Cl)c1,-74.4%
12,COc1cc2ccccc2cc1C(=O)N1CCCCC1,-0.827%
13,COc1cc(NC(=O)c2cccc3c2C(=O)N(Cc2cccnc2)C3)cc(OC)c1OC,-79.2%
14,Cc1ccc(NC(=O)c2cnc(N3CCN(c4ccccn4)CC3)c3ccccc23)c(Br)c1,10.7%
15,O=C(CN1C(=O)S/C(=C\c2ccccc2)C1=O)Nc1cc([N+](=O)[O-])ccc1O,6.11%
16,Cc1nc(SCC(=O)N2CCOCC2)c2c(C)c(C)sc2n1,1.76%
17,O=C(NC1CC(=O)N(c2ccccc2)C1)N1CCN(C(=O)c2ccco2)CC1 (stereo not drawn),-5.77%
18,CNC(=O)CSCCn1c(SCC(=O)NC)nc2ccccc2c1=O,13.1%
19,Cc1ccc(N(CC(=O)NCCSCc2ccco2)S(=O)(=O)c2ccc(C)cc2)cc1,-69.7%
20,CCCCCCC(=O)N/N=C/c1c(O)n(C2CC2)c(=S)[nH]c1=O,-4.67%
21,O=C(Nc1cc(S(=O)(=O)N2CCOCC2)ccc1N1CCCC1)C1CC1,-0.0868%
22,Cc1oc2c(c(C)cc3oc(=O)c(CC(=O)N[C@@H](CC(C)C)C(=O)O)c(C)c32)c1C,15.8%
23,CC(C)(C)c1ccc(C(=O)N2CCC(NC(=O)c3ccccc3)CC2)cc1,-1.48%
24,COc1ccc(C2C(C(=O)c3sc(C)nc3C)=C(O)C(=O)N2CCN(C)C)cc1 (stereo not drawn),-6.4%
